# Test results as given in PubChem BioAssay (NCATS).
# Where “and” joins values, the source holds several entries; their conditions need not be identical. Identical values can stand only once. Inconclusive results are not listed. Entries that show only a call come without a potency. Calls of active or inactive are those of the source. Unless noted, calls follow the shape of the dose curve; as a rule, active = well fitted curve in the direction sought with a large enough effect; inconclusive = small, poorly fitted or top-dose-only effect, or another doubt; inactive = no such curve, though single readings can be large; an effect the other way counts as inactive or inconclusive.
# Legend:
# [1] = Cell Viability - BJ (AID 421; calls by dose curve;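 also: potency is read from the fitted curve at half-maximal effect; cells exposed to compound for 40 hours at 37 °C before readout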); conditions: BJ fibroblast viability, qHTS
# How it was run: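 Cytotoxicity as drop in intracellular ATP (CellTiter-Glo, 20 min RT) after 40 hr compound exposure of BJ fibroblasts at 37 °C. Titrations scaled between DMSO and 100 uM tamoxifen, Hill-fitted for AC50.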
# [2] = Cell Viability - HepG2 (AID 433; calls by dose curve;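 also: potency is read from the fitted curve at half-maximal effect; potency for ATP loss meaning cytotoxicity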); conditions: qHTS
# How it was run: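 HepG2 cells, 1500 per well, treated 40 hr at 37 °C in complete medium; viability from intracellular ATP by CellTiter-Glo luminescence. Normalized to DMSO and 100 uM tamoxifen; AC50 from Hill fit of qHTS concentration-response.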
# [3] = Cell Viability - HUV-EC-C (AID 542); conditions: HUV-EC-C endothelial cell viability, qHTS; series mostly up to 92.2 µM; also: nearly all actives have a fitted effect of over 35% in size
# How it was run: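 Cells were seeded at 1000 per well and incubated 5 hr at 37 °C before compound addition. After 40 hr at 37 °C, CellTiter-Glo reagent was added for 20 min and luminescence read. AC50 values came from Hill-equation modelling.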
# [4] = Cell Viability - Renal Proximal Tubule (AID 545); conditions: renal proximal tubule cells viability, primary cells of rat origin; activity change, negative = cytotoxicity: at 91.7 µM (top of the series); also: nearly all actives have a fitted effect of over 40% in size
# How it was run: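 Rat renal proximal tubule primary cells, 1000/well, exposed to compounds for 40 hr at 37 °C in complete medium; cellular ATP read by CellTiter-Glo luminescence. AC50 from concentration-response fitted with standard Hill equation.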
# [5] = Cell Viability - Mesenchymal (AID 546); conditions: mesenchymal cells viability, qHTS; activity change, negative = cytotoxicity: at 91.7 µM (top of the series);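 also: cells exposed to compound for 40 hours before reading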
# How it was run: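 In this qHTS cytotoxicity format, glomerulus-derived human mesenchymal kidney cells received compound for 40 hr, then luciferase-based ATP quantitation. Concentration-response data were fitted with the Hill equation.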
# [6] = MultiTox-Fluor Cytotoxicity Assay - LYMP1-003 - Dead Cells (AID 961); conditions: LYMP1-003 lymphoblastoid cells, dead-cell protease fluorescence; series mostly up to 92.2 µM; also: nearly all actives have a fitted effect of over 70% in size
# How it was run: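 Dead-cell protease release, detected as bis-AAF-R110 fluorescence at 485/520 nm, was measured in LYMP1-003 cells after 16 h compound treatment at 37 C. AC50 values came from Hill-modeled qHTS curves normalized to DMSO (0%) and 15 uM tetraoctylammonium bromide (100%).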
# [7] = Cell Viability - LYMP2-003 (AID 965); conditions: LYMP2-003 lymphoblastoid cell viability; series mostly up to 92.2 µM;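 also: cells exposed to compounds for 24 h before reading; nearly all actives have a fitted effect of over 50% in size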; also: potency is read from the fitted curve at half-maximal effect
# How it was run: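 Human lymphoblastoid LYMP2-003 cells, 2500/well, exposed to compounds for 24 h at 37 C in complete medium. Viability read as intracellular ATP by CellTiter-Glo luminescence; AC50 from Hill-equation fits of qHTS concentration-response data.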
# [8] = Cell Viability - LYMP2-011 (AID 969); conditions: LYMP2-011 lymphoblastoid cells viability; series mostly up to 92.2 µM; also: nearly all actives have a fitted effect of over 60% in size
# How it was run: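 In this qHTS cytotoxicity format, compounds are tested across concentrations on human lymphoblastoid cells in complete medium for 24 hours at 37 C. Viability is taken as cellular ATP measured by luciferase luminescence.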
# [9] = Cell Viability - LYMP2-013 (AID 970); conditions: LYMP2-013 lymphoblastoid cells viability; series mostly up to 92.2 µM; also: nearly all actives have a fitted effect of over 55% in size
# How it was run: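 Cytotoxicity is scored as a concentration-dependent drop in intracellular ATP in human lymphoblastoid cells after 24 hr compound exposure at 37 C. ATP is quantified by luciferase luminescence, and AC50 values come from Hill-equation modeling.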
# [10] = Cell Viability - LYMP2-023 (AID 975); conditions: LYMP2-023 lymphoblastoid cell viability; series mostly up to 92.2 µM; also: nearly all actives have a fitted effect of over 55% in size
# How it was run: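 Steps: seed 2500 human lymphoblastoid cells per well, incubate 5 hr at 37 C, add compound for 24 hr at 37 C, add CellTiter-Glo, hold 30 min at room temperature, read luminescence. AC50 derived by Hill modelling.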
# [11] = Cell Viability - LYMP2-025 (AID 976); conditions: LYMP2-025 lymphoblastoid cell viability; series mostly up to 92.2 µM
# How it was run: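 Acute cytotoxicity is scored as a concentration-dependent fall in intracellular ATP, measured by luciferase luminescence, in human lymphoblastoid LYMP2-025 cells exposed to compound for 24 hours at 37 C. AC50 values come from standard Hill fits.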
# [12] = Cell Viability - LYMP2-002 (AID 977); conditions: LYMP2-002 lymphoblastoid cell viability, qHTS; series mostly up to 92.2 µM;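 also: compound exposure lasted 24 h at 37 °C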
# How it was run: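 In this qHTS viability screen, 2500 human lymphoblastoid cells per well receive compound for 24 hr at 37 C, and luciferase-based ATP luminescence gives the viability signal. Tetraoctylammonium bromide serves as positive control.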
# [13] = Cell Viability - LYMP2-008 (AID 980); conditions: LYMP2-008 lymphoblastoid cell viability, qHTS; series mostly up to 92.2 µM; also: nearly all actives have a fitted effect of over 60% in size
# How it was run: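 Cells seeded at 2500/well and rested 5 hr at 37 C; compounds added over a concentration range and incubated 24 hr at 37 C; CellTiter-Glo added, 30 min at room temperature; luminescence read and AC50 fitted with Hill model.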
# [14] = Cell Viability - LYMP2-014 (AID 983); conditions: LYMP2-014 lymphoblastoid cells, viability qHTS; series mostly up to 92.2 µM; also: nearly all actives have a fitted effect of over 50% in size
# How it was run: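 Cells are plated at 2500/well and left 5 hr at 37 C. Compounds are added across a concentration range and incubated 24 hr at 37 C in complete medium. CellTiter-Glo is added, and luminescence is read after 30 min at room temperature.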
# [15] = Cell Viability - LYMP2-016 (AID 984); conditions: LYMP2-016 lymphoblastoid cell viability, qHTS; series mostly up to 92.2 µM; also: nearly all actives have a fitted effect of over 55% in size
# How it was run: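 Human lymphoblastoid LYMP2-016 cells, 2500 per well, treated with compounds for 24 h at 37 C. Viability read as intracellular ATP by CellTiter-Glo luminescence after 30 min at room temperature; AC50 from Hill fits of concentration-response.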
# [16] = Cell Viability - LYMP2-026 (AID 989); conditions: LYMP2-026 lymphoblastoid cell viability, qHTS; series mostly up to 92.2 µM; also: nearly all actives have a fitted effect of over 50% in size
# How it was run: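 Cells are seeded at 2500 per well and held 5 hr at 37 C. Compounds are added in concentration series for 24 hr, then CellTiter-Glo reagent is applied and luminescence read.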
# [17] = Cell Viability - LYMP1-002 - Assay at 40 hr (AID 994); conditions: LYMP1-002 lymphoblastoid cell viability; series mostly up to 92.2 µM; also: nearly all actives have a fitted effect of over 60% in size
# How it was run: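 Cells are plated at 2500 per well and rested 5 hr at 37 C. Compounds are added and incubated 40 hr at 37 C. CellTiter-Glo reagent is added for 30 min at room temperature before luminescence is read.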
# [18] = qHTS assay for small molecule antagonists of retinoid X receptor alpha signaling (AID 588546; active = well fitted inhibition curve with a large enough effect in the signal ratio, with a control signal flat, not every such curve was filed as active; the % refers to the signal ratio; also: potency is read from the fitted curve at half-maximal effect;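 as to max response: cells stimulated with 9-cis-retinoic acid as agonist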); conditions: HEK293T RXRa-UAS-bla, beta-lactamase ratio, antagonist mode; measured here: W530 green channel, cytotoxicity proxy
# How it was run: (§1)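 Beta-lactamase reporter inhibition, read as CCF4 fluorescence ratio (ex 405, em 460/530 nm) after 2 h at RT. HEK293T UAS-bla cells, 2500/well, were stimulated with 9-cis-RA at 500 or 100 nM final alongside test compound for 18 h at 37 C.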
# [19] = target: Retinoic acid receptor RXR-alpha (Homo sapiens) (UniProt P19793); assay: as above; conditions: HEK293T RXRa-UAS-bla, beta-lactamase ratio, antagonist mode
# Sequence of Retinoic acid receptor RXR-alpha (Homo sapiens) (P19793 whole entry, looked up): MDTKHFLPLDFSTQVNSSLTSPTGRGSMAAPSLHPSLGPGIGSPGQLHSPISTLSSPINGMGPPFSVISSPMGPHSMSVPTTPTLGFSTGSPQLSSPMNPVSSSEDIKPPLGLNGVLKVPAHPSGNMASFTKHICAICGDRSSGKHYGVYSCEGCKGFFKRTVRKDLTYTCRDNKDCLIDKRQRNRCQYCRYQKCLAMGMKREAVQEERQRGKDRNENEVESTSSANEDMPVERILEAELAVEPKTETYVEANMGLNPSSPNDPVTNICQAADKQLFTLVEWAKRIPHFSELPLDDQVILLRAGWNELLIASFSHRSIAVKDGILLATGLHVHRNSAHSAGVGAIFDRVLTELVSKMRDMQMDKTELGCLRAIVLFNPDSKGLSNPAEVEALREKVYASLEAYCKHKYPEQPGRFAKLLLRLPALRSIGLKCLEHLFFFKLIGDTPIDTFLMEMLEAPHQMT
# How it was run: as §1
# [20] = qHTS assay for environmental chemicals that activate the Aryl hydrocarbon Receptor (AhR) signaling pathway (AID 651777); conditions: 1A2-DRE human hepatoma cells, luciferase, 24 h; activation: stronger effect = higher value; also: nearly all actives have a fitted effect of over 15% in size; also: potency is read from the fitted curve at half-maximal effect
# How it was run: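 Quantitative HTS in stably transfected human liver-derived cells whose luciferase gene sits downstream of the CYP1A2 promoter and dioxin response element. After 24 hr exposure at 37 C, One-Glo luminescence was measured.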
smiles,measurement,setting,value
C[Si](C)(C)Cl,Potency,[1],> 92 µM (inactive)
same,Potency,[2],> 92 µM (inactive)
same,Potency,[3],inactive
same,Potency,[4],inactive
same,Potency,[5],inactive
same,Potency,[6],inactive
same,Potency,[7],inactive
same,Potency,[8],inactive
same,Potency,[9],inactive
same,Potency,[10],inactive
same,Potency,[11],inactive
same,Potency,[12],inactive
same,Potency,[13],inactive
same,Potency,[14],inactive
same,Potency,[15],inactive
same,Potency,[16],inactive
same,Potency,[17],inactive
same,max response,[18],3.42%
same,max response,[19],16.7% (inactive)
same,activation,[20],1.28% (inactive)
c1ccc2c(c1)ccc1ccccc12,Potency,[1],> 92 µM (inactive)
same,Potency,[2],> 92 µM (inactive)
same,Potency,[3],inactive
same,Potency,[4],inactive
same,Potency,[5],inactive
same,Potency,[6],inactive
same,Potency,[7],inactive
same,Potency,[8],inactive
same,Potency,[9],inactive
same,Potency,[10],inactive
same,Potency,[11],inactive
same,Potency,[12],inactive
same,Potency,[13],inactive
same,Potency,[14],inactive
same,Potency,[15],inactive
same,Potency,[16],inactive
same,Potency,[17],inactive
same,max response,[18],-0.251%
same,max response,[19],9.87% (inactive)
same,activation,[20],0.646% (inactive) and 0.0503% (inactive)
c1ccncc1,Potency,[1],> 92 µM (inactive)
same,Potency,[2],> 92 µM (inactive)
same,Potency,[3],inactive
same,Potency,[4],inactive
same,Potency,[5],inactive
same,Potency,[6],inactive
same,Potency,[7],inactive
same,Potency,[8],inactive
same,Potency,[9],inactive
same,Potency,[10],inactive
same,Potency,[11],inactive
same,Potency,[12],inactive
same,Potency,[13],inactive
same,Potency,[14],inactive
same,Potency,[15],inactive
same,Potency,[16],inactive
same,Potency,[17],inactive
same,activation,[20],-1.01% (inactive)
CCN(CC)c1ccc(N)cc1,Potency,[3],inactive
same,Potency,[5],inactive
same,Potency,[6],inactive
same,Potency,[7],39.8 µM (active)
same,Potency,[11],inactive
same,Potency,[16],inactive
same,max response,[18],9.43%
same,max response,[19],-16.2% (inactive)
same,Potency,[20],44.7 µM (active)
Nc1cnn([C@@H]2O[C@H](CO)[C@@H](O)[C@H]2O)c(=O)n1,Potency,[1],> 92 µM (inactive)
same,Potency,[2],> 92 µM (inactive)
same,Potency,[3],inactive
same,Potency,[4],inactive
same,Potency,[5],inactive
same,Potency,[6],inactive
same,Potency,[8],inactive
same,Potency,[9],inactive
same,Potency,[10],inactive
same,Potency,[11],inactive
same,Potency,[12],inactive
same,Potency,[13],inactive
same,Potency,[14],inactive
same,Potency,[15],inactive
same,Potency,[16],inactive
same,Potency,[17],inactive
same,max response,[18],8.26%
same,max response,[19],-17.1% (inactive)
O=C1OC(=O)c2ccccc21,Potency,[1],> 92 µM (inactive)
same,Potency,[2],> 92 µM (inactive)
same,Potency,[3],inactive
same,Potency,[4],inactive
same,Potency,[5],inactive
same,Potency,[6],inactive
same,Potency,[7],inactive
same,Potency,[8],inactive
same,Potency,[9],inactive
same,Potency,[10],inactive
same,Potency,[11],inactive
same,Potency,[12],inactive
same,Potency,[13],inactive
same,Potency,[14],inactive
same,Potency,[15],inactive
same,Potency,[16],inactive
same,Potency,[17],inactive
same,max response,[18],4.94%
same,max response,[19],20.4% (inactive)
CC(=O)Nc1cccc(C)c1,Potency,[1],> 92 µM (inactive)
same,Potency,[2],> 92 µM (inactive)
same,Potency,[3],inactive
same,Potency,[4],inactive
same,Potency,[5],inactive
same,Potency,[6],inactive
same,Potency,[7],inactive
same,Potency,[8],inactive
same,Potency,[9],inactive
same,Potency,[10],inactive
same,Potency,[11],inactive
same,Potency,[12],inactive
same,Potency,[13],inactive
same,Potency,[14],inactive
same,Potency,[15],inactive
same,Potency,[16],inactive
same,Potency,[17],inactive
same,max response,[18],1.11%
same,max response,[19],1.56% (inactive)
same,activation,[20],0.306% (inactive)
O=C=Nc1ccc(Cl)c(Cl)c1,Potency,[7],inactive
same,Potency,[16],inactive
same,max response,[18],26.4%
same,Potency,[19],14.1 µM (active)
